The term inhibition denotes the drop in the measured response relative to a control, in per cent.

Activity calls are given as the source filed them. No rule for the calls is given here.

The target in the test is Pantothenate synthetase (Mycobacterium tuberculosis (strain ATCC 25618 / H37Rv)) (UniProt P9WIL5). In words: Recombinant Mtb pantothenate synthetase (PanC) inhibitors, coupled enzyme, confirmatory (AID 375).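 Also: 0% = full reaction with vehicle and 100% = no enzyme background.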 Particulars: coupled enzyme assay; at 10 µM, active compounds read high.
Chain of Pantothenate synthetase (Mycobacterium tuberculosis (strain ATCC 25618 / H37Rv)) (P9WIL5 whole entry, looked up): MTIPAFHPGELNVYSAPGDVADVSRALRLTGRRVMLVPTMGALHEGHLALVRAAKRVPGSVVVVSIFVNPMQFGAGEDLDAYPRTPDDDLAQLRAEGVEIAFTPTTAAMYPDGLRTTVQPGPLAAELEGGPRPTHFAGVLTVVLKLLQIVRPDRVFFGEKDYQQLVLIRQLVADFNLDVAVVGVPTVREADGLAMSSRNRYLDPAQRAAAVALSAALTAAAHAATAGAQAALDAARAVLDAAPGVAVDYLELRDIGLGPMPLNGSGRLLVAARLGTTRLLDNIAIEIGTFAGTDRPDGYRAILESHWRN
For the molecule `Cc1nnc(N2C(=O)c3oc4ccccc4c(=O)c3C2c2ccco2)s1` (stereo not given), the inhibition is 2% (inactive).

`CCN1C(=O)NC(c2cc(Br)ccc2OC)C(C(=O)OC)=C1C` (stereo not given): the inhibition is 0% (inactive). Turning to `CCCCc1nc2ccccc2n2cc3c(=O)n(C)c(=O)n(C)c3c12`, the inhibition was 0% (inactive). For the molecule `O=C(CCCc1cccs1)Nc1nc2c(s1)CCCC2`, the inhibition is 2% (inactive). On to `N#CCCn1cnc2ccccc21`, for which the inhibition was 0% (inactive).

As to `COc1cccc(C(=O)NC2=NCCS2)c1`, the inhibition is 0% (inactive). As for `Cc1nnc(SCc2cn3ccsc3n2)n(N)c1=O`, the inhibition was 0% (inactive).

Consider `CC(c1nnc(SCC(=O)Nc2sccc2C#N)n1-c1ccc(Cl)cc1)N(C)C` (stereo not given), for which the inhibition was 0% (inactive). Then `Cn1c([N+](=O)[O-])cnc1COC(N)=O`, with 0% (inactive). Then `C=CCn1c(=O)[nH]c2cc(C(=O)N3CCN(c4ccc(C(C)=O)cc4)CC3)ccc2c1=O`, with 1% (inactive). Take `CN1CCN2c3ccccc3Cc3ccccc3C2C1` (stereo not given): the inhibition is 0% (inactive). Consider `CC(C)CC1NC(=O)N(CC(=O)N2CCN(S(=O)(=O)c3ccc(Cl)cc3)CC2)C1=O` (stereo not given), for which the inhibition was 0% (inactive). Then `Cc1ccc(-c2cc(C(=O)NCc3ccc4c(c3)OCO4)no2)cc1`, with 0% (inactive); and `CC(NC(=O)COc1ccc(Br)cc1)C(=O)O` (stereo not given), with 0% (inactive); and `O=C(CCNNC(=O)c1ccncc1)NCc1ccccc1`, with 0% (inactive). In the case of `CCOc1ccc(NC(=O)CN(C)S(=O)(=O)c2cccs2)cc1`, the inhibition is 13% (inactive). As for `Cc1noc(C)c1COC(=O)c1ccccc1Oc1ccccc1`, the inhibition is 0% (inactive).

Turning to `COc1cccc(CNc2nc3nc(C)c(Cl)c(C)n3n2)c1`, the inhibition is 12% (inactive). As for `CCOc1ccccc1CN1C(=O)c2ccccc2C1C(=O)NCC1CCCO1` (stereo not given), the inhibition was 11% (inactive). In the case of `CC1C/C=C/C=C/C=C/C=C/C(O[C@@H]2O[C@H](C)[C@@H](O)[C@H](N)[C@@H]2O)CC2OC(O)(CC(O)CC3OC3/C=C/C(=O)O1)CC(O)C2C(=O)O` (stereo not given in full), the inhibition is 5% (inactive). For `O=C1CCCc2c1nn(-c1ccccc1)[n+]2[O-]`, the inhibition is 0% (inactive). The figure for `O=[n+]1c2c(n([O-])c3cc(F)c(N4CCCC4)cc31)CCC2` is 9% (inactive). Regarding `COc1ccc(OC)c(C(=O)COC(=O)c2cc(C)oc2C)c1`, the inhibition is 11% (inactive). The figure for `CO[C@@]1(NC(=O)CSCC#N)C(=O)N2C(C(=O)O)=C(CSc3nnnn3C)CS[C@@H]21` is 0% (inactive). Regarding `COc1ccc(OC)c(C2C(C(=O)Nc3cccnc3)=C(C)NC3=C2C(=O)CCC3)c1` (stereo not given), the inhibition was 0% (inactive).

With `Cc1cc(C)n(S(=O)(=O)c2cc(C(=O)O)c(Cl)cc2Cl)n1`, the inhibition is 0% (inactive). On to `COc1ccc(-n2c(COc3ccccc3)nnc2SCc2ccc(C#N)cc2)cc1`, for which the inhibition is 0% (inactive). Consider `O=C(CNc1ccc(Oc2ccccc2)cc1)N1CCOCC1`, for which the inhibition is 0% (inactive).

In the case of `CCOc1cc(C(=O)Nc2ncccn2)cc(OCC)c1OCC`, the inhibition is 2% (inactive). `CCC(=O)Nc1ccc(NC(=O)CSc2nnnn2C(C)C)cc1`: the inhibition is 0% (inactive). With `O=C(Cc1ccc(S(=O)(=O)N2CCCC2)s1)Nc1nc2c(s1)CCCC2`, the inhibition is 1% (inactive).

With `CCN(CCCNC(=O)CC1Oc2ccc(C)cc2NC1=O)Cc1ccccc1` (stereo not given), the inhibition is 0% (inactive). As for `O=C(CCNS(=O)(=O)c1cccc2nsnc12)NCc1cccs1`, the inhibition is 1% (inactive). Take `Cc1nc2cc(CO)ccc2n1C`: the inhibition was 4% (inactive). For `COc1cccc(-n2c(CNc3ccc(F)cc3)nnc2SCC(N)=O)c1`, the inhibition was 0% (inactive). Consider `Cc1cccc(CN2CCC(CNC(=O)C3CCCN(S(=O)(=O)c4cnc[nH]4)C3)CC2)c1` (stereo not given), for which the inhibition was 0% (inactive).

In the case of `O=C(CC(C(=O)N1CCc2ccccc21)n1ccnc1)NCc1cccnc1` (stereo not given), the inhibition is 0% (inactive). Turning to `COc1cc(-c2nc(S(=O)(=O)c3ccc(C)cc3)c(N(C)C)o2)cc(OC)c1OC`, the inhibition is 3% (inactive).

Turning to `O=C(Nc1ccc2c(c1)OCCO2)c1cnc2n(c1=O)CCS2`, the inhibition is 0% (inactive). For the molecule `COc1cccc(C(=O)Nc2cnc(NC(=O)c3ccco3)cc2C)c1`, the inhibition is 9% (inactive).

The record behind these values is PubChem BioAssay.
